# Experimental data taken from PubChem BioAssay (EPA / NIEHS).
# The source made the active and inactive calls. The calls were made as follows: active = hit-call score of the fitted dose curve at least 0.9, where 1 is the maximum; inactive = score below 0.9.
# Columns and labels:
# Details in all cases: mRNA level, 48 h; actives raise or lower the signal
# [1] = read-out: Cytochrome P450 (CYP2B6), CYP2B6 (gene 1555); assay: LTEA_HepaRG_CYP2B6: Life Technologies and Expression Analysis (LTEA) Assay for Cytochrome P450 (CYP2B6) using HepaRG (AID 2283481)
# Outline: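 HepaRG cells plated 48 h, switched to serum-free induction medium, then dosed 48 h (8 points, half-log from 100 uM, 0.5% DMSO). RNA isolated; CYP2B6 expression measured by qRT-PCR; gain or loss fitted relative to DMSO.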
# [2] = read-out: Cytochrome P450 2C19 (Homo sapiens) (UniProt P33261); assay: LTEA_HepaRG_CYP2C19: Life Technologies and Expression Analysis (LTEA) Assay for CYP2C19 using HepaRG (AID 2283482)
# Outline: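 Transcript levels of CYP2C19 were quantified by qRT-PCR after HepaRG cells were treated for 48 hours with test chemicals up to 100 uM (eight half-log concentrations, 0.5% DMSO vehicle). Gain or loss of signal was fitted relative to DMSO.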
# CYP2C8 (gene 1558) = assay: LTEA_HepaRG_CYP2C8: Life Technologies and Expression Analysis (LTEA) Assay for CYP2C8 using HepaRG (AID 2283483)
# Outline: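 This is a transcriptional endpoint in HepaRG cultures: 48 h exposure, highest concentration 100 uM. CYP2C8 mRNA is quantified by TaqMan qRT-PCR.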
# CYP2C9 (gene 1559) = assay: LTEA_HepaRG_CYP2C9: Life Technologies and Expression Analysis (LTEA) Assay for CYP2C9 using HepaRG (AID 2283484)
# Outline: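 Eight-point concentration-response (highest 100 uM, half-log dilutions) in HepaRG cells for 48 h; CYP2C9 expression by qRT-PCR normalized to ACTB, GAPDH, POLR2A. Bidirectional fit, DMSO baseline.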
# CYP2E1 (gene 1571) = assay: LTEA_HepaRG_CYP2E1: Life Technologies and Expression Analysis (LTEA) Assay for CYP2E1 using HepaRG (AID 2283485)
# Outline: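 Readout is qRT-PCR of CYP2E1 mRNA, normalized to three housekeeping genes and fitted bidirectionally against 0.5% DMSO. HepaRG cells were dosed 48 h at eight concentrations, highest 100 uM with half-log dilutions.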
# [3] = read-out: Cytochrome P450 3A4 (Homo sapiens) (UniProt P08684); assay: LTEA_HepaRG_CYP3A4: Life Technologies and Expression Analysis (LTEA) Assay for CYP3A4 using HepaRG (AID 2283487)
# Outline: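 Differentiated HepaRG cells, plated 48 h, then dosed 48 h in serum-free induction medium with 0.5% DMSO, 8 half-log concentrations up to 100 uM, duplicate. CYP3A4 mRNA by qRT-PCR, normalized to ACTB/GAPDH/POLR2A; bidirectional fit versus DMSO.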
# [4] = read-out: DNA damage-inducible transcript 3 (DDIT3), DDIT3 (gene 1649); assay: LTEA_HepaRG_DDIT3: Life Technologies and Expression Analysis (LTEA) Assay for DNA damage-inducible transcript 3 (DDIT3) using HepaRG (AID 2283488)
# Outline: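 Cells are human HepaRG liver cells treated for 48 h with eight half-log concentrations up to 100 uM in 0.5% DMSO. Transcript levels come from qRT-PCR normalized to three housekeeping genes, with activity fitted in both directions relative to vehicle.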
# [5] = read-out: Pro-epidermal growth factor (Homo sapiens) (UniProt P01133); assay: LTEA_HepaRG_EGF: Life Technologies and Expression Analysis (LTEA) Assay for Epidermal growth factor (EGF) using HepaRG (AID 2283489)
# Outline: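 HepaRG, 48 h dosing, 100 uM top, half-log x8, 0.5% DMSO. Readout: TaqMan qRT-PCR (Fluidigm array), housekeeping-normalized. Gain or loss of signal fit vs DMSO.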
# [6] = read-out: Early growth response protein 1 (EGR1) transcription factor, EGR1 (gene 1958); assay: LTEA_HepaRG_EGR1: Life Technologies and Expression Analysis (LTEA) Assay for Early growth response protein 1 (EGR1) transcription factor using HepaRG (AID 2283490)
# Outline: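 EGR1 expression change in human HepaRG after 48 h chemical exposure, assessed by housekeeping-normalized qRT-PCR; concentration-response up to 100 uM, fitted in both directions against DMSO controls.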
# [7] = read-out: Ezrin (EZR), EZR (gene 7430); assay: LTEA_HepaRG_EZR: Life Technologies and Expression Analysis (LTEA) Assay for Ezrin (EZR) using HepaRG (AID 2283491)
# Outline: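 EZR transcript levels came from Fluidigm qRT-PCR and were normalized to three housekeeping genes after 48 h chemical exposure of HepaRG cells. Dosing used an 8-point half-log series with a 100 uM top concentration in 0.5% DMSO, tested in duplicate; both directions were fitted versus vehicle.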
# [8] = read-out: Cytochrome P450 3A7 (Homo sapiens) (UniProt P24462); assay: LTEA_HepaRG_CYP3A7: Life Technologies and Expression Analysis (LTEA) Assay for CYP3A7 using HepaRG (AID 2283492)
# Outline: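 Human HepaRG liver cells, 48 h post-plating, switched to serum-free induction medium and exposed in duplicate for 48 h. Dosing: 100 uM top, half-log dilutions, 8 points, 0.5% DMSO vehicle. Read-out: CYP3A7 mRNA, gain or loss fitted against DMSO baseline.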
# CYP3A5 (gene 1577) = assay: LTEA_HepaRG_CYP3A5: Life Technologies and Expression Analysis (LTEA) Assay for CYP3A5 using HepaRG (AID 2283493)
# Outline: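 Human HepaRG hepatic cells receive 48 h chemical treatment at eight concentrations (half-log steps from 100 uM) in 0.5% DMSO. Expression of CYP3A5 is quantified by Fluidigm qRT-PCR and normalized to three reference genes.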
# [9] = read-out: Cytochrome P450 4A22 (Homo sapiens) (UniProt Q5TCH4); assay: LTEA_HepaRG_CYP4A22: Life Technologies and Expression Analysis (LTEA) Assay for Cytochrome P450 4A22 (CYP4A22) using HepaRG (AID 2283495)
# Outline: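 Readout is CYP4A22 transcript induction or loss, quantified by qRT-PCR and normalized to ACTB, GAPDH and POLR2A. Human HepaRG cells receive test chemicals for 48 h at eight half-log concentrations from 100 uM in 0.5% DMSO.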
# [10] = read-out: Cytochrome P450 7A1 (Homo sapiens) (UniProt P22680); assay: LTEA_HepaRG_CYP7A1: Life Technologies and Expression Analysis (LTEA) Assay for Cytochrome P450 7A1 (CYP7A1) using HepaRG (AID 2283496)
# Outline: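 HepaRG, 48 h exposure, 8-pt half-log series from 100 uM, 0.5% DMSO vehicle, duplicates. Readout: TaqMan qRT-PCR mRNA vs three housekeeping genes; bidirectional curve fit against DMSO baseline.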
# [11] = read-out: Glutathione S-Transferase (GSTA2), GSTA2 (gene 2939); assay: LTEA_HepaRG_GSTA2: Life Technologies and Expression Analysis (LTEA) Assay for Glutathione S-Transferase (GSTA2) using HepaRG (AID 2283497)
# Outline: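 Oxidative-stress marker GSTA2 is quantified by TaqMan qRT-PCR in HepaRG cultures treated 48 h across an eight-point range to 100 uM. Expression is normalized to endogenous controls and compared with 0.5% DMSO vehicle.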
# [12] = read-out: Glutamate-cysteine ligase catalytic (GCLC), GCLC (gene 2729); assay: LTEA_HepaRG_GCLC: Life Technologies and Expression Analysis (LTEA) Assay for Glutamate-cysteine ligase catalytic (GCLC) using HepaRG (AID 2283498)
# Outline: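 Oxidative-stress marker GCLC is measured as mRNA change in human HepaRG liver cells after 48 h chemical treatment in 0.5% DMSO, eight concentrations from 100 uM. Activity is fitted bidirectionally against vehicle.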
# [13] = read-out: growth arrest and DNA damage 45 (GADD45G), GADD45G (gene 10912); assay: LTEA_HepaRG_GADD45G: Life Technologies and Expression Analysis (LTEA) Assay for growth arrest and DNA damage 45 (GADD45G) using HepaRG (AID 2283499)
# Outline: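 Gain or loss of GADD45G mRNA, quantified by TaqMan qRT-PCR against three housekeeping genes, is fitted in both directions relative to 0.5% DMSO. Human HepaRG cultures receive test chemical for 48 h at up to 100 uM.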
# [14] = read-out: Glutamate-cysteine ligase regulatory (GCLM), GCLM (gene 2730); assay: LTEA_HepaRG_GCLM: Life Technologies and Expression Analysis (LTEA) Assay for Glutamate-cysteine ligase regulatory (GCLM) using HepaRG (AID 2283500)
# Outline: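 Endpoint is GCLM transcript level by qRT-PCR, normalized to three housekeeping genes, after 48 h chemical exposure of human HepaRG cells (0.5% DMSO vehicle, top 100 uM, half-log dilutions). Fitting was bidirectional relative to DMSO.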
# CYP4A11 (gene 1579) = assay: LTEA_HepaRG_CYP4A11: Life Technologies and Expression Analysis (LTEA) Assay for CYP4A11 using HepaRG (AID 2283486)
# Outline: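 HepaRG, 48 h chem exposure, 8 conc (100 uM top, half-log), 0.5% DMSO vehicle; qRT-PCR readout, housekeeping-gene normalized; bidirectional curve fit vs DMSO baseline.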
# Cytochrome P450 2C19 (Homo sapiens), sequence (P33261 whole entry, looked up): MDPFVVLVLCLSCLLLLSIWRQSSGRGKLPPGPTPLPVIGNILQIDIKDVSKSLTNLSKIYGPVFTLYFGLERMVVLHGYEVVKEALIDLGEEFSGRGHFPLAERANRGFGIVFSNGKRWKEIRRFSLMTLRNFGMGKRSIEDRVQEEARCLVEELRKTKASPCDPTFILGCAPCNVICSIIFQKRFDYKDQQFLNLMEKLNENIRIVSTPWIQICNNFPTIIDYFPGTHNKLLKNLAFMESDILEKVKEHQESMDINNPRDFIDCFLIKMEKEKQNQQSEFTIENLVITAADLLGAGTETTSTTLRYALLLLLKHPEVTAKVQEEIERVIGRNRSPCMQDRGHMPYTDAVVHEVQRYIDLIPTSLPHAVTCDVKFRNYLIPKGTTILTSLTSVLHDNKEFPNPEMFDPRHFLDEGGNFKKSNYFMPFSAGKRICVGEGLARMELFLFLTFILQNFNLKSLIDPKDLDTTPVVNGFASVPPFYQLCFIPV
# Cytochrome P450 3A4 (Homo sapiens), sequence (P08684 whole entry, looked up): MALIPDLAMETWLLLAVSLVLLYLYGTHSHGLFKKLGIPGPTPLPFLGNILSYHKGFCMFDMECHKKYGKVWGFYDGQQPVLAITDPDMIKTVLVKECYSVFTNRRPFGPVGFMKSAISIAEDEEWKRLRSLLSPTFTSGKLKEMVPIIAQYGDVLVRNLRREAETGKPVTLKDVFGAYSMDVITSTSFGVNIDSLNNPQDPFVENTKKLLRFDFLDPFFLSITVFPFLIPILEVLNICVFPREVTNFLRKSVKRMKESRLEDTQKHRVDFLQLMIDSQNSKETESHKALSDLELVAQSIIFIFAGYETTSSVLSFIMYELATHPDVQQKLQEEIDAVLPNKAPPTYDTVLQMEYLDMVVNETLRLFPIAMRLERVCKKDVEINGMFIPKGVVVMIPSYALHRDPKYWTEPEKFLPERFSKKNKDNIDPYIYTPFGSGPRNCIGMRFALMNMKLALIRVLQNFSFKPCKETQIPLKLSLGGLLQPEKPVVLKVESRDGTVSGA
# Cytochrome P450 3A7 (Homo sapiens), sequence (P24462 whole entry, looked up): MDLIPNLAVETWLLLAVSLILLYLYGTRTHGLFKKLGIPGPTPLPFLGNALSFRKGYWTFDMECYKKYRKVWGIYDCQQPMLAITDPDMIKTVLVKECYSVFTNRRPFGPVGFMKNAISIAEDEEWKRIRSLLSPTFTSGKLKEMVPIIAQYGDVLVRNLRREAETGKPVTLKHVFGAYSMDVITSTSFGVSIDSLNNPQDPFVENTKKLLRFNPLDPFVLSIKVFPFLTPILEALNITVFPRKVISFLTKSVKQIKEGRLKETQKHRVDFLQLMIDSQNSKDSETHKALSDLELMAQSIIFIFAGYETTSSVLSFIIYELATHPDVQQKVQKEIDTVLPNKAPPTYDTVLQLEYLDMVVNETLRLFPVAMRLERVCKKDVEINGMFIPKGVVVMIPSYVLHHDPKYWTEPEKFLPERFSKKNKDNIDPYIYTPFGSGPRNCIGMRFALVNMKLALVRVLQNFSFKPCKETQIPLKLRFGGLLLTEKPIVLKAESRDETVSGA
smiles,measurement,setting,value
CC(C)NC(=O)N1CC(=O)N(c2cc(Cl)cc(Cl)c2)C1=O,AC50,[1],3.63 µM (active)
same,outcome,[2],inactive
same,outcome,CYP2C8 (gene 1558),inactive
same,outcome,CYP2C9 (gene 1559),inactive
same,AC50,CYP2E1 (gene 1571),13.2 µM (active)
same,AC50,[3],2.97 µM (active)
same,outcome,[4],inactive
same,AC50,[5],12.8 µM (active)
same,outcome,[6],inactive
same,outcome,[7],inactive
same,outcome,[8],inactive
same,outcome,CYP3A5 (gene 1577),inactive
same,AC50,[9],8.83 µM (active)
same,AC50,[10],13.1 µM (active)
same,AC50,[11],25 µM (active)
same,outcome,[12],inactive
same,AC50,[13],50 µM (active)
same,AC50,[14],27.8 µM (active)
Clc1nc(Cl)nc(Nc2ccccc2Cl)n1,AC50,[1],34.8 µM (active)
same,AC50,[2],10.3 µM (active)
same,outcome,CYP2C8 (gene 1558),inactive
same,outcome,CYP2C9 (gene 1559),inactive
same,AC50,CYP2E1 (gene 1571),16.7 µM (active)
same,outcome,CYP4A11 (gene 1579),inactive
same,AC50,[3],18.5 µM (active)
same,outcome,[4],inactive
same,outcome,[5],inactive
same,outcome,[6],inactive
same,outcome,[7],inactive
same,outcome,CYP3A5 (gene 1577),inactive
same,outcome,[9],inactive
same,outcome,[11],inactive
same,outcome,[12],inactive
same,outcome,[13],inactive
same,outcome,[14],inactive
O=P(O)(O)CCCl,outcome,[1],inactive
same,AC50,[2],0.396 µM (active)
same,outcome,CYP2C8 (gene 1558),inactive
same,outcome,CYP2C9 (gene 1559),inactive
same,outcome,CYP2E1 (gene 1571),inactive
same,outcome,CYP4A11 (gene 1579),inactive
same,outcome,[3],inactive
same,outcome,[4],inactive
same,outcome,[5],inactive
same,outcome,[6],inactive
same,outcome,[7],inactive
same,outcome,CYP3A5 (gene 1577),inactive
same,outcome,[9],inactive
same,outcome,[10],inactive
same,outcome,[11],inactive
same,outcome,[12],inactive
same,outcome,[13],inactive
same,outcome,[14],inactive
CC(C)N1C(=O)N(c2ccccc2)CSC1=NC(C)(C)C,AC50,[1],89.3 µM (active)
same,AC50,[2],11.4 µM (active)
same,AC50,CYP2C8 (gene 1558),84.2 µM (active)
same,AC50,CYP2C9 (gene 1559),83.3 µM (active)
same,AC50,CYP2E1 (gene 1571),63.5 µM (active)
same,AC50,CYP4A11 (gene 1579),67.6 µM (active)
same,AC50,[3],12 µM (active)
same,AC50,[4],73.8 µM (active)
same,outcome,[5],inactive
same,outcome,[6],inactive
same,AC50,[7],50 µM (active)
same,outcome,CYP3A5 (gene 1577),inactive
same,AC50,[9],63.6 µM (active)
same,AC50,[11],82.3 µM (active)
same,AC50,[12],81.8 µM (active)
same,AC50,[13],76.1 µM (active)
same,AC50,[14],74.7 µM (active)
CCSC(=O)N1CCCCCC1,AC50,[1],2.93 µM (active)
same,outcome,[2],inactive
same,outcome,CYP2C8 (gene 1558),inactive
same,outcome,CYP2C9 (gene 1559),inactive
same,outcome,CYP2E1 (gene 1571),inactive
same,outcome,CYP4A11 (gene 1579),inactive
same,AC50,[3],30 µM (active)
same,outcome,[4],inactive
same,outcome,[5],inactive
same,outcome,[6],inactive
same,outcome,[7],inactive
same,outcome,CYP3A5 (gene 1577),inactive
same,outcome,[9],inactive
same,outcome,[11],inactive
same,outcome,[12],inactive
same,outcome,[13],inactive
same,outcome,[14],inactive
CCNP(=S)(OC)O/C(C)=C/C(=O)OC(C)C (stereo not drawn),AC50,[1],5.19 µM (active)
same,AC50,[2],8.66 µM (active)
same,AC50,CYP2C8 (gene 1558),12.9 µM (active)
same,outcome,CYP2C9 (gene 1559),inactive
same,AC50,CYP2E1 (gene 1571),34.8 µM (active)
same,AC50,CYP4A11 (gene 1579),68.4 µM (active)
same,AC50,[3],8.97 µM (active)
same,outcome,[4],inactive
same,outcome,[5],inactive
same,outcome,[6],inactive
same,outcome,[7],inactive
same,outcome,CYP3A5 (gene 1577),inactive
same,outcome,[9],inactive
same,outcome,[10],inactive
same,outcome,[11],inactive
same,outcome,[12],inactive
same,outcome,[13],inactive
same,AC50,[14],9.92 µM (active)
COP(=S)(OC)Oc1ccc([N+](=O)[O-])c(C)c1,AC50,[1],4.75 µM (active)
same,outcome,[2],inactive
same,outcome,CYP2C8 (gene 1558),inactive
same,outcome,CYP2C9 (gene 1559),inactive
same,outcome,CYP2E1 (gene 1571),inactive
same,outcome,CYP4A11 (gene 1579),inactive
same,outcome,[3],inactive
same,outcome,[4],inactive
same,outcome,[5],inactive
same,outcome,[6],inactive
same,outcome,[7],inactive
same,outcome,CYP3A5 (gene 1577),inactive
same,outcome,[9],inactive
same,outcome,[10],inactive
same,outcome,[11],inactive
same,outcome,[12],inactive
same,outcome,[13],inactive
same,outcome,[14],inactive
